Laboratory results taken from PubChem BioAssay (NCATS).
Inconclusive results are not listed. Values without a mark were called inactive. Activity calls are given as the source filed them. The call rests on the fitted dose curve; in most records, active means well fitted cell-killing curve with a large enough effect; inconclusive means small, poorly fitted or top-dose-only effect, or effect the other way; inactive means no such curve, though single readings can be large or run the other way.

Columns and labels:
[1] = Viability qHTS for spleen associated tyrosine kinase inhibitor (SYKi) naive MV4-11 cells (AID 1963823); further: nearly all actives have a fitted effect of over 40% in size
Summary of the method: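 Viability of MV4-11 AML cells lacking prior SYK inhibitor exposure is scored by CellTiter-Glo luminescence following 72 hr compound incubation at 37 C, 5% CO2, seeded at 500 cells per well.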

[2] = Viability qHTS for spleen associated tyrosine kinase inhibitor (SYKi) drug resistant MV4-11 cells (AID 1963824); further: nearly all actives have a fitted effect of over 35% in size
Summary of the method: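 SYK-inhibitor-resistant MV4-11 AML cells were seeded at 500 per well onto compound and cultured 72 hours (37 °C, 5% CO2). CellTiter-Glo was then added, and after 10 min at room temperature, luminescence gave viability.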
Potency means the concentration at half of the fitted maximal effect.

SMILES	Potency [1]	Potency [2]	viability (% of control) [1]	viability, % of control [2]
Fc1cc(F)c2c(c1)[C@H]1C=CC[C@H]1C(c1cccnc1)N2 (some centres not stated)	2910 nM (active)	3660 nM (active)		
Clc1ccc(CO/N=C(\Cn2ccnc2)c2ccc(Cl)cc2Cl)c(Cl)c1	13300 nM (active)	9440 nM (active)		
Cc1ccccc1C1=CCN(C)CC1	inactive	inactive		
CC(=O)O[C@@H]1[C@H]2CC[C@H]3[C@@](C)(O)[C@@H]4C[C@H](O)C(C)(C)[C@@]4(O)[C@H](O)C[C@@]13C[C@@]2(C)O	inactive	inactive		
CC(=O)O[C@@H]1[C@@H](O)[C@H]2O[C@@H]3C=C(C)[C@@H](O)C[C@]3(CO)[C@]1(C)[C@]21CO1	321 nM (active)	321 nM (active)		
C[C@]12CC[C@H](O)CC1=CC[C@@H]1C2CC[C@]2(C)[C@@H](C3=CC(=O)OC3)CC[C@]12O (some centres not stated)	11400 nM (active)	4040 nM (active)		
CCN1C[C@]2(COC)[C@H](O)C[C@H](OC)[C@]34[C@@H]5C[C@]6(O)[C@H](OC(=O)c7ccccc7)[C@@H]5[C@@](O)([C@H]([C@H](OC)[C@H]23)[C@@H]14)[C@@H](O)[C@@H]6OC	inactive	inactive		
Fc1cc(F)c2c(c1)C1C=CCC1C(c1cccnc1)N2 (configuration not stated)	3660 nM (active)	2910 nM (active)		
CC1=CC2/C=C(\C)CCC(O)C(O)/C=C/C(=O)C23C(=O)NC(CC(C)C)C3C1C (configuration not stated)	1260 nM (active)	1420 nM (active)		
CC[C@@H]1C[C@H]2CC[C@H](O2)[C@H](C)C(=O)O[C@@H](C)C[C@@H]2CC[C@@H](O2)[C@@H](C)C(=O)O[C@H](CC)C[C@H]2CC[C@H](O2)[C@H](C)C(=O)O[C@@H](C)C[C@@H]2CC[C@@H](O2)[C@@H](C)C(=O)O1	30.6 nM (active)	19.3 nM (active)		
COC[C@@H]1OC(=O)c2coc3c2[C@]1(C)C1=C(C3=O)[C@H]2CC[C@H](O)[C@@]2(C)C[C@@H]1OC(C)=O	8200 nM (active)	6510 nM (active)		
CN1CCCC1CCOC(c1cc2nccc(C(=O)O)c2[nH]1)c1ccccc1Cl (configuration not stated)	inactive	inactive		
COC1CC(OC2CCC3(C)C(=CCC4C3CCC3(C)C(C(C)OC5OC(COC6OC(CO)C(O)C(O)C6O)C(O)C(O)C5O)CCC43O)C2)OC(C)C1OC1OC(C)C(O)C(OC)C1O (configuration not stated)			91.8% [at 9.25 µM]	87.9% [at 9.25 µM]
CC(=O)O[C@H]1C[C@@H](C)O[C@H]2O[C@@H]3CC4CC[C@@H]5C(CC[C@]6(C)[C@@H](C7=CC(=O)OC7)CC[C@]56O)[C@@]4(C=O)C[C@H]3O[C@]21O (some centres not stated)	43.2 nM (active)	48.5 nM (active)		
CO[C@@H]1C[C@H](O[C@H]2CC[C@@]3(C)C(CCC4C3CC[C@]3(C)[C@@H](C5=CC(=O)OC5)[C@@H](OC(C)=O)CC43O)C2)O[C@H](C)[C@@H]1O[C@H]1O[C@H](CO[C@@H]2O[C@H](CO)[C@@H](O)[C@H](O)[C@H]2O)[C@@H](O)[C@H](O)[C@H]1O (some centres not stated)	310 nM (active)	155 nM (active)		
COC1C(O)C(C)OC(OC2C(CO)O[C@@H](O[C@@H]3CC4CCC5C(CC[C@]6(C)[C@@H](C7=CC(=O)OC7)CC[C@]56O)[C@@]4(C)[C@H](OC(C)=O)C3)C(O)C2O)C1O (some centres not stated)	2430 nM (active)	1090 nM (active)		
C=C[C@H]1[C@H](O[C@@H]2O[C@H](CO)[C@@H](O)[C@H](O)[C@H]2O)OC=C2C(=O)OCC[C@H]21	inactive	inactive		
COC1CC(OC2CCC3(C=O)C(CCC4C3CCC3(C)C(C5=CC(=O)OC5)CCC43O)C2)OC(C)C1OC1OC(CO)C(O)C(O)C1O (configuration not stated)	86.2 nM (active)	54.4 nM (active)		
C=C1[C@@]23C(=O)O[C@H](C)[C@]24O[C@@]2(C(=C)[C@]5(C=CC(=O)OC5(C)C)CC[C@]32C)[C@H](O)[C@@]1(C)OC4=O	inactive	inactive		
CC1CCCC(O)CC(=O)Cc2cc(O)cc(O)c2C(=O)O1 (configuration not stated)	inactive	inactive		
C[C@]12CC[C@H]3[C@@H]([C@H](O)CC4=CC(=O)CC[C@@]43C)[C@@H]1CC[C@@H]2O	inactive	inactive		
CC(=O)O[C@H]1CN2CCC1CC2	inactive	inactive		
C=C(CO)[C@@]12O[C@@H]1[C@@]1(C)C(=CC2=O)CC[C@@H](O)[C@@H]1C	8200 nM (active)	5170 nM (active)		
CC(=O)OC12C(O)C(C)C3(O)C4C=C(C)C(=O)C4CC(CO)=CC3C1C2(C)C (configuration not stated)	inactive	inactive		
CO[C@@H]1[C@H](O)[C@@H](O[C@@H]2C[C@H]3CC[C@@H]4C(CC[C@]5(C)[C@@H](C6=CC(=O)OC6)CC[C@]45O)[C@@]3(C)[C@H](O)C2)O[C@H](C)[C@@H]1O[C@@H]1O[C@H](CO)[C@@H](O)[C@H](O)[C@H]1O (some centres not stated)	96.8 nM (active)	54.4 nM (active)		
COc1cc(C(=O)O[C@H]2[C@@H]3C=CO[C@@H](O[C@@H]4O[C@H](CO)[C@@H](O)[C@H](O)[C@H]4O)[C@@H]3[C@@]3(CO)O[C@@H]23)ccc1O	inactive	inactive		

SMILES	Potency [1]	Potency [2]	viability (% of control) [1]	viability, % of control [2]
C[C@]12CC[C@H](O)C[C@@H]1CC[C@@H]1[C@@H]2CC[C@]2(C)[C@@H](C3=CC(=O)OC3)CC[C@]12O	3210 nM (active)	2550 nM (active)		
CN1[C@H]2C[C@H](OC(=O)[C@H](CO)c3ccccc3)C[C@@H]1[C@@H](O)C2	inactive	inactive		
CCCCCCC(C)(C)c1cc(O)c2c(c1)OC(C)(C)C1CC=C(CO)C[C@H]21 (some centres not stated)	1180 nM (active)	1660 nM (active)		
CCC(C)(O)C1(C(=O)O)COC(=O)C1 (configuration not stated)	inactive	inactive		
CC(=O)OC[C@]12C[C@H](OC(C)=O)C(C)=C[C@H]1O[C@@H]1[C@H](O)[C@@H](O)[C@@]2(C)[C@]12CO2	inactive	inactive		
C#C[C@]1(O)CC[C@H]2[C@@H]3CC[C@H]4Cc5nc6nc7ccccc7n6cc5C[C@]4(C)[C@H]3CC[C@@]21C	9200 nM (active)	7310 nM (active)		
CC(C)(C)c1cc(C(C)(C)C)c2c(c1)C(O)(C(F)(F)F)C(=O)O2 (configuration not stated)	inactive	inactive		
CC12CCC3C(CCC4(O)CC(O)CCC34C=O)C1(O)CCC2C1=CC(=O)OC1 (configuration not stated)	366 nM (active)	231 nM (active)		
CN[C@H]1[C@H](O)[C@H](O[C@@H]2[C@@H](O)[C@H](O[C@H]3O[C@H]([C@H](C)O)[C@@H](O)[C@H](O)[C@H]3N)[C@@H](N)C[C@H]2N)OC[C@@]1(C)O	inactive	inactive		
COC(=O)C12C(=O)C(C)(O)C(=O)C1(C)C(C)=CC1C34CCC(OC3=O)C(C)(CO)C4CCC12C (configuration not stated)	inactive	inactive		
COC(=O)C1(C)CCC(O)C2(C)c3c(O)cc(C(C)C)cc3C(O)C(OC(C)=O)C12 (configuration not stated)	inactive	inactive		
C=C1[C@@H](C)[C@H]2[C@H](Cc3ccccc3)NC(=O)[C@]23OC(=O)/C=C/C(=O)CCC[C@@H](C)C/C=C/[C@H]3[C@@H]1O	920 nM (active)	920 nM (active)		
C=C(C)[C@@]12O[C@@H]1[C@@]1(C)C(=CC2=O)CC[C@@H](OC(C)=O)[C@@H]1C	2310 nM (active)	2310 nM (active)		
COc1ccc2c(c1)/C(=C/c1cnc[nH]1)C(=O)N2	461 nM (active)	1640 nM (active)		
CC(C)(C)[C@]1(O)C[C@@H]2OC(=O)C[C@@]23C(=O)O[C@@H]2OC(=O)[C@@H](O)[C@]213	inactive	inactive		
CC[C@@H](C)[C@H]1C(=O)O[C@H](C(C)C)C(=O)N(C)[C@@H](C(C)C)C(=O)O[C@H](C(C)C)C(=O)N(C)[C@@H](C(C)C)C(=O)O[C@H](C(C)C)C(=O)N1C	5440 nM (active)	2730 nM (active)		
CO/C1=C\C(C)=C\[C@@H](C)[C@@H](O)[C@@H](C)C/C(C)=C/C=C/[C@H](OC)[C@@H]([C@@H](C)[C@@H](O)[C@H](C)[C@@]2(O)C[C@@H](O)[C@H](C)[C@@H](C(C)C)O2)OC1=O	21.7 nM (active)	17.2 nM (active)		
C=C1C(=O)O[C@@H]2[C@H]3C(=C)[C@@H](O)C[C@H]3C(=C)C[C@@H](O)[C@@H]12	3660 nM (active)	3660 nM (active)		
CC[C@H]1CN2CC[C@H]1C[C@@H]2[C@@H](O)c1ccnc2ccc(OC)cc12	inactive	inactive		
O=C(OC[C@H]1O[C@@H](Oc2ccc(O)cc2CO)[C@H](O)[C@@H](O)[C@@H]1O)c1ccccc1	inactive	inactive		
CC[C@H](C)[C@@H]([C@@H](CC(=O)N1CCC[C@H]1[C@H](OC)[C@@H](C)C(=O)N[C@@H](Cc1ccccc1)c1nccs1)OC)N(C)C(=O)[C@@H](NC(=O)C(C)(C)N)C(C)C	inactive	inactive		
C/C=C(\C)C(=O)OC1CC2C(CC=C3CC(OC4CC(OC)C(OC5CC(OC)C(OC6OC(C)C(OC7OC(CO)C(O)C(O)C7O)C(OC)C6O)C(C)O5)C(C)O4)CCC32C)C2(O)CCC(C(C)=O)C12C (configuration not stated)			73.7% [at 9.25 µM]	85.3% [at 9.25 µM]
C[C@@H](CN1CCC2(CC1)C(=O)NCN2c1cccc(F)c1)NC(=O)c1ccc(Br)cc1	16400 nM (active)	13000 nM (active)		
CO[C@@H]1[C@H](O)[C@@H](O[C@@H]2C[C@H]3CC[C@@H]4C(CC[C@]5(C)[C@@H](C6=CC(=O)OC6)CC[C@]45O)[C@@]3(C)[C@H](O)C2)O[C@H](C)[C@@H]1O (some centres not stated)	63.2 nM (active)	28.2 nM (active)		
CCC1NC(=O)C2C(Cl)C(Cl)CN2C(=O)C(C(C)O)NC(=O)CC(c2ccccc2)NC(=O)C(CO)NC1=O (configuration not stated)	inactive	inactive		
